Experimental findings from PubChem BioAssay (NCI) are described below.

The panel holds about 83,000 compounds, 20% with a hit somewhere; the sample as a whole holds those more often.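 For each line, cells grew in 96-well plates with the test compound present at a single concentration for 48 hours.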 A number with no mark means an inactive call. The source made the active and inactive calls. Rule for the calls: active = growth percent below 10; inactive = the rest.

Test systems include 786-0 renal; MALME-3M melanoma; MDA-MB-231 breast; SF-268 CNS; SF-295 CNS; UACC-257 melanoma; UACC-62 melanoma; SK-MEL-2 melanoma; EKVX NSCLC; SN12C renal; UO-31 renal; TK-10 renal; CAKI-1 renal; A498 renal; OVCAR-8 ovarian; OVCAR-5 ovarian; IGROV1 ovarian; OVCAR-3 ovarian; HS 578T breast; NCI/ADR-RES ovarian.
Holding throughout (assay): NCI-60 one-dose screen, 48 h (100 = growth as untreated, 0 = no growth, -100 = all killed)
Conditions in all cases: 10 µM

For `COc1ccc(OC)c(-n2cc(C#N)c(N)c2C(=O)c2ccc(Cl)cc2Cl)c1`, the growth in the experiment with 786-0 renal was 63.4%; in the experiment on MALME-3M melanoma, 50.3%; with MDA-MB-231 breast, 64.2%; with SF-268 CNS, 56.2%; in the experiment on SF-295 CNS it was 28.4%; with UACC-257 melanoma, 63.6%. For the same compound, the growth with UACC-62 melanoma was 30.5%; with SK-MEL-2 melanoma, -27.5% (active); in the experiment on EKVX NSCLC, 42.7%; in the experiment on SN12C renal it was 48.9%; in the experiment with UO-31 renal it was 56.7%; with TK-10 renal it was 78.8%. The growth in the experiment on CAKI-1 renal is 36.9%; in the experiment with A498 renal, 28.3%; in the experiment on OVCAR-8 ovarian, 68.8%; in the experiment on OVCAR-5 ovarian it was 74.4%; in the experiment on IGROV1 ovarian, 53.3%; with OVCAR-3 ovarian, 23.5%. Further, the growth is 38.6% with HS 578T breast and 30.4% in the experiment with NCI/ADR-RES ovarian.

For `CC1(C)CC[C@]2(C(=O)O)CC[C@]3(C)C(=CCC4[C@@]5(C)C[C@@H](O)[C@@H]6OC(c7cccc(F)c7)OC[C@@]6(C)C5CC[C@]43C)C2C1` (stereo not given in full), the growth with 786-0 renal was 59.3%; in the experiment on MALME-3M melanoma, 70%; in the experiment on MDA-MB-231 breast it was 60.7%; in the experiment with SF-268 CNS, 55.6%; with SF-295 CNS, 42.7%; with UACC-257 melanoma, 67.8%. Also, the growth in the experiment with UACC-62 melanoma is 49.7%; in the experiment with SK-MEL-2 melanoma, 51.1%; in the experiment with EKVX NSCLC, 19.2%; with SN12C renal, 28.2%; in the experiment on UO-31 renal, 34.2%; in the experiment with TK-10 renal it was 32.4%. Also, the growth in the experiment with CAKI-1 renal is 49%; with A498 renal it was 78.7%; in the experiment with OVCAR-8 ovarian, 31.7%; in the experiment on OVCAR-5 ovarian it was 73.2%; in the experiment on IGROV1 ovarian, 75.4%; in the experiment with OVCAR-3 ovarian, 37.9%. The growth is 66.4% with HS 578T breast and 43.7% in the experiment on NCI/ADR-RES ovarian.

Turning to `COc1ccc(C(=O)COc2ccc(NC(=O)Nc3ccc(Cl)c(C(F)(F)F)c3)cc2)cc1`, the growth in the experiment on 786-0 renal is 25.2%; with MALME-3M melanoma, 31.3%; in the experiment on MDA-MB-231 breast it was 35.3%; in the experiment on SF-268 CNS it was 37.9%; in the experiment with SF-295 CNS it was 5.9% (active); with UACC-257 melanoma, 11.8%. For the same compound, the growth in the experiment on UACC-62 melanoma is 7.25% (active); with SK-MEL-2 melanoma, -6.77% (active); in the experiment with EKVX NSCLC it was 10.3%; in the experiment on SN12C renal, 40.9%; with UO-31 renal, 33.3%; in the experiment with TK-10 renal, 46.8%. Moreover, the growth is 27.2% with CAKI-1 renal; 60.8% in the experiment with A498 renal; 22.5% in the experiment with OVCAR-8 ovarian; 67.7% in the experiment on OVCAR-5 ovarian; 49.9% in the experiment with IGROV1 ovarian; 28.3% in the experiment with OVCAR-3 ovarian. Also, the growth in the experiment with HS 578T breast is 53.4%; with NCI/ADR-RES ovarian, 17.7%.

As to `O=C1NC2C=CC=CC2/C1=C1/SC(=S)N(C2CC(=O)N(c3ccc(Br)cc3)C2=O)C1=O` (stereo not given), the growth in the experiment on 786-0 renal is 97.5%; in the experiment with MALME-3M melanoma it was 97.6%; in the experiment with MDA-MB-231 breast, 101%; in the experiment with SF-268 CNS, 95.7%; with SF-295 CNS, 109%; with UACC-257 melanoma, 95.9%. Also, the growth in the experiment with UACC-62 melanoma was 87.6%; in the experiment with SK-MEL-2 melanoma it was 107%; with EKVX NSCLC, 92.6%; in the experiment on SN12C renal it was 96%; with UO-31 renal, 68.3%; with TK-10 renal it was 124%. The growth with CAKI-1 renal was 77.1%; in the experiment on A498 renal it was 129%; in the experiment with OVCAR-8 ovarian, 97.6%; in the experiment on OVCAR-5 ovarian, 104%; in the experiment on IGROV1 ovarian it was 100%; in the experiment on OVCAR-3 ovarian it was 92.2%. In addition, the growth was 98.9% with HS 578T breast and 95.6% in the experiment with NCI/ADR-RES ovarian.

`O=C1NC(=S)S/C1=C\c1cn(-c2ccccc2)nc1-c1ccc([N+](=O)[O-])cc1`: the growth was 17.9% in the experiment with 786-0 renal; -5.53% (active) in the experiment with MALME-3M melanoma; 24.7% with MDA-MB-231 breast; 42.7% in the experiment on SF-268 CNS; 5.23% (active) in the experiment with SF-295 CNS; -10.5% (active) in the experiment with UACC-257 melanoma. Moreover, the growth in the experiment on UACC-62 melanoma was 8.03% (active); with SK-MEL-2 melanoma it was -29.2% (active); in the experiment with EKVX NSCLC it was 9.43% (active); in the experiment with SN12C renal it was 14.9%; in the experiment with UO-31 renal it was 14%; with TK-10 renal, 19.3%. Besides, the growth with CAKI-1 renal is 14.5%; in the experiment with A498 renal, -2.74% (active); in the experiment on OVCAR-8 ovarian it was 18%; in the experiment with OVCAR-5 ovarian, 48.5%; in the experiment with IGROV1 ovarian, 29.2%; in the experiment with OVCAR-3 ovarian it was 21.7%. Further, the figures for the growth in the experiment with HS 578T breast and with NCI/ADR-RES ovarian were 30.1% and 13.6%, respectively.

In the case of `COc1ccccc1-n1cc(C#N)c(N)c1C(=O)c1ccc(Cl)cc1Cl`, the growth was 52.8% in the experiment with 786-0 renal; 37.6% with MALME-3M melanoma; 46.4% in the experiment on MDA-MB-231 breast; 47.3% in the experiment on SF-268 CNS; 19.9% with SF-295 CNS; 52.7% in the experiment with UACC-257 melanoma. Besides, the growth with UACC-62 melanoma was 26.9%; with SK-MEL-2 melanoma, -51.3% (active); in the experiment on EKVX NSCLC, 29.6%; in the experiment with SN12C renal it was 35%; in the experiment with UO-31 renal, 42.4%; in the experiment with TK-10 renal, 55.8%. The growth in the experiment with CAKI-1 renal is 33.8%; with A498 renal it was -0.709% (active); in the experiment with OVCAR-8 ovarian, 34.7%; with OVCAR-5 ovarian, 49.9%; with IGROV1 ovarian, 38%; in the experiment with OVCAR-3 ovarian, 17.8%. Besides, the growth in the experiment on HS 578T breast was -2.89% (active); in the experiment on NCI/ADR-RES ovarian, 16.4%.

For `O=C(Nc1ccc(Oc2ncnc3scc(Nc4n[nH]c(=S)s4)c23)cc1)C1(C(=O)Nc2cccc(C(F)(F)F)c2)CC1`, the growth was 107% in the experiment on 786-0 renal; 95.8% in the experiment on MALME-3M melanoma; 92.7% in the experiment on MDA-MB-231 breast; 102% in the experiment with SF-268 CNS; 108% in the experiment with SF-295 CNS; 110% with UACC-257 melanoma. Also, the growth in the experiment with UACC-62 melanoma is 86.5%; in the experiment on SK-MEL-2 melanoma, 113%; with EKVX NSCLC, 97.1%; in the experiment with SN12C renal, 108%; with UO-31 renal, 69.4%; in the experiment on TK-10 renal, 143%. Besides, the growth with CAKI-1 renal was 81.6%; in the experiment with A498 renal, 122%; in the experiment on OVCAR-8 ovarian it was 103%; in the experiment with OVCAR-5 ovarian it was 87.9%; with IGROV1 ovarian, 70%; in the experiment on OVCAR-3 ovarian it was 104%. Further, the figures for the growth with HS 578T breast and in the experiment with NCI/ADR-RES ovarian were 100% and 104%, respectively.

As to `COc1cc2oc(-c3cccc(C(=O)Nc4ccc(Cl)cc4)c3)cc(=O)c2c(OCCN)c1OC`, the growth in the experiment with 786-0 renal is -80.9% (active); in the experiment on MALME-3M melanoma, -67.9% (active); with MDA-MB-231 breast it was -86.7% (active); in the experiment with SF-268 CNS, -76.8% (active); with SF-295 CNS, -81.4% (active); in the experiment with UACC-257 melanoma, -85.2% (active). The growth was -86.7% (active) in the experiment on UACC-62 melanoma; -94.5% (active) in the experiment on SK-MEL-2 melanoma; -84.6% (active) in the experiment with EKVX NSCLC; -91.1% (active) with SN12C renal; -81.1% (active) with UO-31 renal; -91.2% (active) in the experiment with TK-10 renal. For the same compound, the growth is -85% (active) in the experiment with CAKI-1 renal; -93.9% (active) in the experiment on A498 renal; -85.5% (active) in the experiment with OVCAR-8 ovarian; -87.4% (active) in the experiment on OVCAR-5 ovarian; -73.7% (active) in the experiment on IGROV1 ovarian; -87.8% (active) with OVCAR-3 ovarian. Besides, the growth is -68.1% (active) in the experiment with HS 578T breast and -74.7% (active) in the experiment with NCI/ADR-RES ovarian.
